The results in this text go back to PubChem BioAssay (NCI).

Test systems include RPMI-8226 leukemia; OVCAR-5 ovarian; SK-OV-3 ovarian; IGROV1 ovarian; OVCAR-3 ovarian; HS 578T breast; NCI/ADR-RES ovarian; T-47D breast; OVCAR-4 ovarian; OVCAR-8 ovarian.
Holding throughout (test): NCI-60 one-dose screen, 48 h (100 = growth as untreated, 0 = no growth, -100 = all killed)
Settings in all cases: 10 µM

Structures are written as SMILES. About 83,000 compounds went through this panel and 20% of them were active in at least one assay; those are over-represented in the sample as a whole.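 Cells were grown in 96-well plates and exposed to the test compound at a single concentration for 48 hours; results are reported as percent growth, with values below 10 considered active.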 Unmarked numbers belong to inactive results. Calls of active or inactive are those of the source.

Consider `CC(C)C[C@H](NC(=O)[C@H](Cc1cccc2ccccc12)NS(=O)(=O)c1cccc2cccnc12)B(O)O`, for which the growth in the assay on RPMI-8226 leukemia was -36.7% (active); in the assay with OVCAR-5 ovarian, -57.6% (active); with SK-OV-3 ovarian it was 0.299% (active); in the assay with IGROV1 ovarian it was -64.7% (active); with OVCAR-3 ovarian, -77.1% (active); in the assay with HS 578T breast, -18.8% (active). For the same molecule, the growth in the assay with NCI/ADR-RES ovarian was 14.6%; in the assay on T-47D breast, -44.6% (active).

As to `c1ccc([C@H]2CN3CCSC3=N2)cc1`, the growth in the assay on RPMI-8226 leukemia was 110%; in the assay on OVCAR-5 ovarian, 87.2%; in the assay on SK-OV-3 ovarian, 107%; with OVCAR-3 ovarian, 111%; in the assay with HS 578T breast, 85.7%; with NCI/ADR-RES ovarian, 103%. Besides, the growth in the assay with T-47D breast was 99.6%.

As for `COc1cccc(C2C3=C(COC3=O)N(CCO)c3cc(OC)ccc32)c1` (centres undefined), the growth in the assay with RPMI-8226 leukemia was 20.6%; in the assay on OVCAR-5 ovarian, 27.5%; with OVCAR-4 ovarian it was 59.2%; in the assay with SK-OV-3 ovarian, 21.6%; with IGROV1 ovarian it was 24.3%; with OVCAR-3 ovarian, -50% (active). Besides, the growth in the assay on HS 578T breast was 15.5%; in the assay on NCI/ADR-RES ovarian it was -12.5% (active); in the assay with T-47D breast it was 62.1%.

For the molecule `COc1ccc2c(c1)N(CCO)C1=C(C(=O)OC1)C2c1ccccc1` (centres undefined), the growth in the assay with OVCAR-8 ovarian is 29.6%; with OVCAR-5 ovarian, 66.5%; with OVCAR-4 ovarian, 69.5%; in the assay with SK-OV-3 ovarian, 19.5%; in the assay with IGROV1 ovarian, 43.3%; with OVCAR-3 ovarian it was -40.3% (active). The values for the growth in the assay with HS 578T breast and in the assay with NCI/ADR-RES ovarian were -5.25% (active) and -2.83% (active), respectively.

For `COc1ccc(/C(=C2\O[C@@H]([C@H]3COC(C)(C)O3)[C@H]3OC(C)(C)O[C@@H]23)c2cc(OC)c(OC)c(OC)c2)cc1O`, the growth in the assay with RPMI-8226 leukemia was 63.7%; in the assay with OVCAR-8 ovarian, 68.3%; in the assay with OVCAR-4 ovarian, 99.2%; with SK-OV-3 ovarian, 38%; in the assay with OVCAR-3 ovarian, 48%; in the assay with HS 578T breast, -22.2% (active). The growth with NCI/ADR-RES ovarian is 10.1%; in the assay on T-47D breast, 121%.

Turning to `Cc1cccc2c(NCCN(C)C)c3cccc(C(=O)NCCN(C)C)c3nc12`, the growth with RPMI-8226 leukemia was -34.6% (active); with OVCAR-5 ovarian, 26.1%; in the assay with OVCAR-4 ovarian, -44% (active); in the assay with SK-OV-3 ovarian, 19.7%; with IGROV1 ovarian, -61% (active); in the assay on OVCAR-3 ovarian, 13.9%. Moreover, the growth was 10.2% in the assay with HS 578T breast, -3.11% (active) in the assay on NCI/ADR-RES ovarian and 29.3% in the assay on T-47D breast.

With `CCC(=O)N1C/C(=C/c2ccc(OC)cc2)C(=O)/C(=C/c2ccc(OC)cc2)C1`, the growth was -15.8% (active) in the assay on RPMI-8226 leukemia; 10.7% with OVCAR-8 ovarian; 40.8% with SK-OV-3 ovarian; 41.8% with IGROV1 ovarian; -6.54% (active) with OVCAR-3 ovarian; 9.81% (active) in the assay with HS 578T breast. For the same molecule, the growth is 25% in the assay with NCI/ADR-RES ovarian and 57% with T-47D breast.

As to `CCN(CC)CCSCCN(CC)CC`, the growth was 101% in the assay with OVCAR-8 ovarian; 94.3% in the assay with OVCAR-5 ovarian; 96.4% with OVCAR-4 ovarian; 98.9% in the assay with SK-OV-3 ovarian; 109% with IGROV1 ovarian; 108% with OVCAR-3 ovarian. For the same molecule, the results for the growth in the assay with HS 578T breast and with NCI/ADR-RES ovarian were 106% and 108%, respectively.

On to `O=C(N/N=C/c1ccccc1)C(Oc1ccccc1)c1ccccc1` (centres undefined), for which the growth is 98.1% in the assay with RPMI-8226 leukemia; 100% with OVCAR-8 ovarian; 104% in the assay with SK-OV-3 ovarian; 98.9% in the assay with IGROV1 ovarian; 105% in the assay on OVCAR-3 ovarian; 98.4% in the assay with HS 578T breast. The growth in the assay with NCI/ADR-RES ovarian was 75.2%; with T-47D breast, 94.4%.

With `COC(=O)[C@@H]1[C@H](O)[C@H](C)[C@H](O)[C@@](C)(O)/C=C\C=C(C)C(=O)Nc2c(C)c(OC(C)=O)c3c(c2O)C(=O)C(C)=C2OCOC(=C23)C(C)=C[C@@](C)(O)[C@H](O)[C@@H](C)[C@H]1OC(C)=O`, the growth in the assay on RPMI-8226 leukemia is -13.2% (active); with OVCAR-5 ovarian, 97.7%; in the assay on OVCAR-4 ovarian it was 117%; in the assay with SK-OV-3 ovarian it was 117%; in the assay with IGROV1 ovarian, 88.4%; in the assay on OVCAR-3 ovarian, 112%. Further, the figures for the growth in the assay with HS 578T breast, in the assay with NCI/ADR-RES ovarian and with T-47D breast were 110%, 114% and 102%, respectively.

On to `Clc1nc(Cl)c2c(ncn2C/C=C\Cn2cnc3c(Cl)nc(Cl)nc32)n1`, for which the growth was -83% (active) with OVCAR-8 ovarian; -76.7% (active) with OVCAR-5 ovarian; -69% (active) in the assay with OVCAR-4 ovarian; 34.5% in the assay with SK-OV-3 ovarian; -83.7% (active) with IGROV1 ovarian; -98.9% (active) with OVCAR-3 ovarian. The figures for the growth in the assay with HS 578T breast and with NCI/ADR-RES ovarian were -53% (active) and 11%, respectively.

For the molecule `COc1ccc(N2C(=O)C3c4[nH]c5ccc(OCc6ccccc6)cc5c4C4CCC(C(C)C)CC4C3C2=O)cc1` (centres undefined), the growth with RPMI-8226 leukemia was 86.9%; with OVCAR-5 ovarian it was 84.4%; in the assay on OVCAR-4 ovarian it was 47.7%; in the assay on SK-OV-3 ovarian, 116%; in the assay with IGROV1 ovarian it was 59.6%; in the assay with OVCAR-3 ovarian, 109%. The growth in the assay on HS 578T breast is 92.7%; in the assay with NCI/ADR-RES ovarian, 109%; with T-47D breast, 104%.

With `COc1cc(-c2cc(/C=C3\C(=O)Nc4cc(Cl)ccc43)[nH]n2)cc(OC)c1OC`, the growth in the assay on RPMI-8226 leukemia was -28% (active); with OVCAR-8 ovarian it was 23.9%; in the assay on SK-OV-3 ovarian, 74.2%; in the assay on IGROV1 ovarian, 4.31% (active); with OVCAR-3 ovarian, 40.6%; in the assay with HS 578T breast, 12.6%. The growth with NCI/ADR-RES ovarian is 10.2%; in the assay on T-47D breast, 24.9%.

With `COc1cc(CNc2ccccc2C(=O)N2CCN(C(=O)c3cc(-c4cc(OC)c(OC)c(OC)c4)n4nc(-c5ccccc5)cc4n3)CC2)cc(OC)c1OC`, the growth with RPMI-8226 leukemia is 52.1%; in the assay with OVCAR-8 ovarian, 65.1%; in the assay with OVCAR-4 ovarian, 61.5%; with SK-OV-3 ovarian, 59.9%; in the assay with IGROV1 ovarian, 44.7%; in the assay on OVCAR-3 ovarian it was 4.83% (active). The values for the growth with HS 578T breast, in the assay on NCI/ADR-RES ovarian and with T-47D breast were 42.9%, 15.6% and 60.6%, respectively.

Consider `CN(C)CCN1C(=O)c2cccc3cc(N)cc(c23)C1=O`, for which the growth is 1.78% (active) in the assay with RPMI-8226 leukemia; 47.2% in the assay with OVCAR-5 ovarian; -5.76% (active) in the assay on OVCAR-4 ovarian; 36.9% in the assay with SK-OV-3 ovarian; -39.9% (active) in the assay with IGROV1 ovarian; 56.2% in the assay on OVCAR-3 ovarian. Moreover, the growth in the assay on HS 578T breast was 57.6%; in the assay with NCI/ADR-RES ovarian, 32.3%; in the assay with T-47D breast it was 12.4%.

Consider `N#Cc1c(C#N)c(SSc2c(C#N)c(C#N)c(N)n2-c2ccccc2)n(-c2ccccc2)c1N`, for which the growth in the assay on RPMI-8226 leukemia is 125%; in the assay on OVCAR-5 ovarian, 91.8%; in the assay with OVCAR-4 ovarian, 76.8%; in the assay with SK-OV-3 ovarian, 115%; with IGROV1 ovarian, 94.5%; in the assay with OVCAR-3 ovarian it was 127%. Besides, the figures for the growth with HS 578T breast, in the assay with NCI/ADR-RES ovarian and with T-47D breast were 99.6%, 101% and 96.5%, respectively.
